Data published in PubChem BioAssay (Tox21).
Where “and” joins values, the source holds several entries; their conditions need not be identical. Identical values can stand only once. Results filed as inconclusive are left out. A call without a number means that no potency is given here. Values without a mark were called inactive. Calls of active or inactive are those of the source. Calls come from the whole dose curve; as a rule, active = well fitted curve in the direction sought with a large enough effect in the repeat runs; inconclusive = weak or mixed curves; inactive = no such curve, though single readings can be large; an effect the other way counts as inactive or inconclusive.

What was measured:
[1] = molecular target: Cytochrome P450 2C9 (Homo sapiens) (UniProt P11712); test: Cytochrome P450 Family 2 Subfamily C Member 9 (CYP2C9) small molecule antagonists: luciferase reporter qHTS assay (AID 1671198); for activity change, negative = inhibition: series mostly up to about 120 µM
Chain of Cytochrome P450 2C9 (Homo sapiens) (P11712 whole entry, looked up): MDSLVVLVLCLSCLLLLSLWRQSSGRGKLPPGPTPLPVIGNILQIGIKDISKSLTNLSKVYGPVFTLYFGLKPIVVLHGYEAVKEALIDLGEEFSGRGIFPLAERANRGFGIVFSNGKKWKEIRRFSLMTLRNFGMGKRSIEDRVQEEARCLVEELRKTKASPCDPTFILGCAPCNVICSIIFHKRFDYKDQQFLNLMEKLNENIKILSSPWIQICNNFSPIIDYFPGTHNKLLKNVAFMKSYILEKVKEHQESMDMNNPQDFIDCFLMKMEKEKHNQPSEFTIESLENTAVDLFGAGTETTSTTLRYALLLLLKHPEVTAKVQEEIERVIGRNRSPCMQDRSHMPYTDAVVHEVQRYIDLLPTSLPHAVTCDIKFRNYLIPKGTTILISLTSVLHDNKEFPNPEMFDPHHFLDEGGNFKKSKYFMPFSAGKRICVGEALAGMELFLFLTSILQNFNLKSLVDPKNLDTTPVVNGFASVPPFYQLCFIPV
How it was run: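 CYP2C9 activity was measured with a P450-Glo proluciferin substrate. Enzyme–substrate mix was held with compound for 10 min at room temperature, then NADPH regeneration solution was added for 1 h at 37C. Luciferin product was read as luminescence.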

[2] = molecular target: Cytochrome P450 1A2 (Homo sapiens) (UniProt P05177); test: Cytochrome P450 Family 1 Subfamily A Member 2 (CYP1A2) small molecule antagonists: luciferase reporter qHTS assay (AID 1671199); for activity change, negative = inhibition: series mostly up to about 120 µM
Chain of Cytochrome P450 1A2 (Homo sapiens) (P05177 whole entry, looked up): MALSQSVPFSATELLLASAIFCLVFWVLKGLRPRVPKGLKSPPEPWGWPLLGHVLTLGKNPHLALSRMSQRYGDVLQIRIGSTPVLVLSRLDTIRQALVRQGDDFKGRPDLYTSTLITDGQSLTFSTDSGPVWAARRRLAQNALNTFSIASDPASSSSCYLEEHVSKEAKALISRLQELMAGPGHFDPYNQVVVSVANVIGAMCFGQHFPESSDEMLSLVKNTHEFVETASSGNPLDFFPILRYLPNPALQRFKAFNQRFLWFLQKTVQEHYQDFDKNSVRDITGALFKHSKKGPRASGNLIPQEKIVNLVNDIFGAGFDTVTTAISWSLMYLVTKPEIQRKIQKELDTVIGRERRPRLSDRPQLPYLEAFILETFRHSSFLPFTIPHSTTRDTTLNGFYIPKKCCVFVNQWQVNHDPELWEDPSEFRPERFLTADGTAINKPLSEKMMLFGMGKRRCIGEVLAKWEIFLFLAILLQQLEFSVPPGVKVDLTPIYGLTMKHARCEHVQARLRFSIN
How it was run: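 CYP1A2 turnover of a luminogenic substrate was quantified after 1 h with NADPH regeneration at room temperature. Furafylline served as positive control.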

[3] = molecular target: Voltage-gated inwardly rectifying potassium channel KCNH2 (Homo sapiens) (UniProt Q12809); test: Human Ether-a-go-go-Related Gene (hERG) channel small molecule antagonists: fluorescence cell-based qHTS assay (AID 1671200);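 for activity change, negative = inhibition: hERG-expressing U2OS cells given a thallium stimulus after FluxOR II dye loading; series mostly up to about 77 µM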
Chain of Voltage-gated inwardly rectifying potassium channel KCNH2 (Homo sapiens) (Q12809 whole entry, looked up): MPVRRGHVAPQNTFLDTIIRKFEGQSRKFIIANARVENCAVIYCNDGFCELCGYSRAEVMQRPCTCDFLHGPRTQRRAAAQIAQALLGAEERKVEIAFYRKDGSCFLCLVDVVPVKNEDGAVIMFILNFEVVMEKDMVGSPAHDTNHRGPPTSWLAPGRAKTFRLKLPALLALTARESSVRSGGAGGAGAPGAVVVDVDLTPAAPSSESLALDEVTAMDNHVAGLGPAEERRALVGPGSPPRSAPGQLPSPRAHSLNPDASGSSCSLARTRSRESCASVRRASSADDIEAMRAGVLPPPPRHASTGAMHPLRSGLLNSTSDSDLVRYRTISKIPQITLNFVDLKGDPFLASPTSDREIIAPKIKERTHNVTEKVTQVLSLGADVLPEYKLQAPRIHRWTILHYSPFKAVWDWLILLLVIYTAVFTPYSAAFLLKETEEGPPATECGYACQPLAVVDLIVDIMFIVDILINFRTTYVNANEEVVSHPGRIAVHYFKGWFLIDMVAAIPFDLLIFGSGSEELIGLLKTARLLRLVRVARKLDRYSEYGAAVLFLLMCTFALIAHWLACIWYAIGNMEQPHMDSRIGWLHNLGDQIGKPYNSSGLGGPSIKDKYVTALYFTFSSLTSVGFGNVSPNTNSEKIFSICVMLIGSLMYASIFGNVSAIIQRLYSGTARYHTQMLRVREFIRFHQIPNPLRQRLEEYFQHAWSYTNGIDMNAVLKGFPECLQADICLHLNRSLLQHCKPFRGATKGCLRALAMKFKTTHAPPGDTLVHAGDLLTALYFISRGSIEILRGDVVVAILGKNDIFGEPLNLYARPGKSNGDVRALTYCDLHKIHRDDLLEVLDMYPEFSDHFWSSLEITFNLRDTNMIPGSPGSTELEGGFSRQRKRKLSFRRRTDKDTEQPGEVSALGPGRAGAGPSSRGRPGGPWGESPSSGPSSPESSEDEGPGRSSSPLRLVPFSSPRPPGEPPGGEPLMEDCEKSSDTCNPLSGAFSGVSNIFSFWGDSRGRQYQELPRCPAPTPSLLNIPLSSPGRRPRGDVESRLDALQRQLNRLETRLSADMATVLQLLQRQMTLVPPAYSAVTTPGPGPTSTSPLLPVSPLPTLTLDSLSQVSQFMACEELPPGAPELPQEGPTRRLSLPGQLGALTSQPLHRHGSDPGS
How it was run: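 Read-out: thallium influx as a surrogate for potassium, tracked as fluorescence (480 nm ex/540 nm em) every second for 2 min after Stimulus Buffer addition in dye-loaded hERG-U2OS cells.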

[4] = molecular target: Cytochrome P450 3A4 (Homo sapiens) (UniProt P08684); test: Cytochrome P450 Family 3 Subfamily A Member 4 (CYP3A4) small molecule antagonists: luciferase reporter qHTS assay (AID 1671201); for activity change, negative = inhibition: series mostly up to about 120 µM
Chain of Cytochrome P450 3A4 (Homo sapiens) (P08684 whole entry, looked up): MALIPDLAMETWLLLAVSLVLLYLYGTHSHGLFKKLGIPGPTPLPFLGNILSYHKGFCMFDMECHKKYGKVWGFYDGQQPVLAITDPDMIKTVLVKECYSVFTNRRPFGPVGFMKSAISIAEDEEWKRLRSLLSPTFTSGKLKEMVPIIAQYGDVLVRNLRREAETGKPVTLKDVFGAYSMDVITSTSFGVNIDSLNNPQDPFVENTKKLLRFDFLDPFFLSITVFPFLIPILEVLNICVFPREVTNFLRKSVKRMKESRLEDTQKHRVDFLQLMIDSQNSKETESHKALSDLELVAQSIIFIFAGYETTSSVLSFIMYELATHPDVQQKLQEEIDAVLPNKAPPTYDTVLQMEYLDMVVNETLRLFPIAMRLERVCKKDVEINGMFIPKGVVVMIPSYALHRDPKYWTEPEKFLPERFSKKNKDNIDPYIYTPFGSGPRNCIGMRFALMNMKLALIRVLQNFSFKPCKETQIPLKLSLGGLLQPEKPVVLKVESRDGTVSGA
How it was run: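 Luminescent readout (RLU) proportional to CYP3A4 activity, from luciferin generated off a proluciferin substrate. Enzyme–substrate mix plus compound 10 min at room temp, NADPH regeneration 1 h, detection reagent 20 min.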
Note: nearly all actives have a fitted effect of over 50% in size.
Potency is the fitted concentration of half-maximal effect.

`CCc1c(C(=O)O)c(=O)cnn1-c1ccc(Cl)cc1` was tested, and the Potency [1] was “inactive”, the Potency [2] was “inactive” and the Potency [3] was “inactive”. The Potency [4] was “inactive”.

In the case of `c1ccc(Sc2ccccc2)cc1`, the Potency [1] is reported as “inactive”, the Potency [2] is reported as 31.7 µM (active) and the Potency [4] is reported as “inactive”.

In the case of `CC(C)(c1cc(Br)c(OCCO)c(Br)c1)c1cc(Br)c(OCCO)c(Br)c1`, the Potency [1] is reported as 4.38 µM (active), the Potency [2] is reported as 27.6 µM (active) and the Potency [4] is reported as 49.2 µM (active).

With `CC1=CCC(=O)O1` the Potency [1] was “inactive”, the Potency [2] was “inactive” and the Potency [3] was “inactive”. The Potency [4] was “inactive”.

With `C/C=C/c1ccc(OC)c(OC)c1` the Potency [1] was 35.6 µM (active), the Potency [2] was 25.2 µM (active) and the Potency [3] was “inactive”. For the same compound, the Potency [4] was 20 µM (active).

With `O=C(Nc1ccc(Cl)cc1)Nc1ccc(Cl)c(C(F)(F)F)c1` the Potency [1] was 13.8 µM (active), the Potency [2] was 25.7 µM (active) and the Potency [3] was “inactive”. The Potency [4] was “inactive”.

`CC(=O)Oc1ccc(C2(c3ccc(OC(C)=O)cc3)Oc3ccccc3NC2=O)cc1` was tested, and the Potency [1] was 2.45 µM (active), the Potency [2] was “inactive” and the Potency [3] was “inactive”. For the same compound, the Potency [4] was “inactive”.

With `CCc1ccc(O)c(C(C)(C)C)c1` the Potency [1] was 31.7 µM (active), the Potency [2] was 35.6 µM (active) and the Potency [4] was “inactive”.

With `Cc1ccc2ccc3cccc4ccc1c2c34` the Potency [1] was 63.2 µM (active), the Potency [2] was 0.563 µM (active) and the Potency [3] was “inactive”. The Potency [4] was 20 µM (active).

In the case of `CCOC(=O)CC(C)O` (stereo not drawn), the Potency [1] is reported as “inactive”, the Potency [2] is reported as “inactive” and the Potency [3] is reported as “inactive”. The Potency [4] was “inactive”.

With `CCCCOc1ccc(C(=O)CCN2CCCCC2)cc1` the Potency [1] was 17.4 µM (active), the Potency [2] was “inactive” and the Potency [4] was “inactive”.

`C=C(c1ccc(C(=O)O)cc1)c1cc2c(cc1C)C(C)(C)CCC2(C)C` was tested, and the Potency [1] was 27.5 µM (active), the Potency [2] was “inactive” and the Potency [3] was “inactive”. For the same compound, the Potency [4] was “inactive”.

`O=C1OC(=O)c2cccc3cccc1c23` was tested, and the Potency [1] was “inactive”, the Potency [2] was 35.9 µM (active) and the Potency [3] was “inactive”. For the same compound, the Potency [4] was “inactive”.

`O=C1Nc2ccc(Cl)cc2[C@@](C#CC2CC2)(C(F)(F)F)O1` was tested, and the Potency [1] was 15.5 µM (active), the Potency [2] was 17.4 µM (active) and the Potency [3] was “inactive”. The Potency [4] was “inactive”.

`CCCC(O)C(O)CO` (stereo not drawn) was tested, and the Potency [1] was “inactive”, the Potency [2] was “inactive” and the Potency [3] was “inactive”. For the same compound, the Potency [4] was “inactive”.

`CC(C)CCOCCC(C)C` was tested, and the Potency [1] was “inactive”, the Potency [2] was “inactive” and the Potency [3] was “inactive”. For the same compound, the Potency [4] was “inactive”.

`Cn1cccc1` was tested, and the Potency [1] was “inactive”, the Potency [2] was “inactive” and the Potency [3] was “inactive”. The Potency [4] was “inactive”.

With `Cc1cnccn1` the Potency [1] was “inactive”, the Potency [2] was “inactive” and the Potency [3] was “inactive”. The Potency [4] was “inactive”.

`Clc1cccnc1` was tested, and the Potency [1] was “inactive”, the Potency [2] was 35.6 µM (active) and the Potency [3] was “inactive”. The Potency [4] was “inactive”.

`CS(C)(=O)=O` was tested, and the Potency [1] was “inactive”, the Potency [2] was “inactive” and the Potency [3] was “inactive”. The Potency [4] was “inactive”.

With `CCN(CC)c1cccc(C)c1` the Potency [1] was “inactive”, the Potency [2] was “inactive” and the Potency [3] was “inactive”. For the same compound, the Potency [4] was “inactive”.

With `N#CSCSc1nc2ccccc2s1` the Potency [1] was 31.7 µM (active), the Potency [2] was 5.64 µM (active) and the Potency [3] was “inactive”. For the same compound, the Potency [4] was “inactive”.

With `Cn1cnc2ncnc(N)c21` the Potency [1] was “inactive”, the Potency [2] was 17.7 µM (active) and the Potency [3] was “inactive”. For the same compound, the Potency [4] was “inactive”.

`CCCOc1sc(C(=O)N2CCC(c3cc(CN)ccc3F)CC2)c(C)c1Br` was tested, and the Potency [1] was 1.63 µM (active), the Potency [2] was 73 µM (active) and the Potency [3] was 5.65 µM (active). The Potency [4] was 10.3 µM (active).

`CCCCCCCCCCCCN(CCO)CCO` was tested, and the Potency [1] was 63 µM (active), the Potency [2] was 11.2 µM (active) and the Potency [3] was 7.73 µM (active). For the same compound, the Potency [4] was “inactive”.

For `C=C[C@](C)(O)CC[C@@H]1[C@@]2(C)CCCC(C)(C)[C@@H]2CC[C@@]1(C)O`, the Potency [1] was 3.17 µM (active), the Potency [2] was 31.7 µM (active) and the Potency [4] was 5.03 µM (active).

With `CCN=C1C=CC(=C(c2ccc(N(CC)CC)cc2)c2ccc(N(CC)CC)cc2)c2ccccc21` the Potency [1] was 15.8 µM (active), the Potency [2] was 25 µM (active) and the Potency [3] was 0.345 µM (active). For the same compound, the Potency [4] was 8.88 µM (active).

In the case of `O=c1cccc[nH]1`, the Potency [1] is reported as “inactive”, the Potency [2] is reported as “inactive” and the Potency [3] is reported as “inactive”. The Potency [4] was “inactive”.

`CCc1ccc(C)nc1` was tested, and the Potency [1] was “inactive”, the Potency [2] was “inactive” and the Potency [3] was “inactive”. The Potency [4] was “inactive”.

`C(=C/c1ccccc1)/c1ccccc1` was tested, and the Potency [1] was “inactive”, the Potency [2] was “inactive” and the Potency [3] was “inactive”. For the same compound, the Potency [4] was “inactive”.

For `Clc1ccc(C(c2ccccc2Cl)C(Cl)Cl)cc1` (stereo not drawn), the Potency [1] was 20 µM (active) and 9.77 µM (active), the Potency [2] was “inactive” and the Potency [4] was “inactive”.

In the case of `O=C(O)Cc1ccc(OCCNC[C@H](O)c2ccccc2)cc1`, the Potency [1] is reported as “inactive”, the Potency [2] is reported as “inactive” and the Potency [3] is reported as “inactive”. The Potency [4] was “inactive”.

In the case of `CCCCCCCCCCCCCCCCCO`, the activity change, negative = inhibition [1] is reported as -2.94% [at 23.6 µM], the activity change, negative = inhibition [2] is reported as 6.84% [at 23.6 µM] and the activity change, negative = inhibition [3] is reported as 5.95% [at 15.8 µM]. The activity change, negative = inhibition [4] was 7.87% [at 23.6 µM].

`CC(COC(=O)c1ccccc1)OC(=O)c1ccccc1` (stereo not drawn) was tested, and the Potency [1] was 15.9 µM (active), the Potency [2] was 5.64 µM (active) and the Potency [3] was 43.6 µM (active). For the same compound, the Potency [4] was “inactive”.

For `CC1CCCCN1CCCOC(=O)c1ccc(OC2CCCCC2)cc1` (stereo not drawn), the Potency [1] was “inactive”, the Potency [2] was “inactive” and the Potency [3] was 2.68 µM (active). For the same compound, the Potency [4] was “inactive”.

For `Nc1ccc2cc3ccc(N)cc3nc2c1`, the Potency [1] was “inactive”, the Potency [2] was 564 nM (active) and 1.82 µM (active) and the Potency [3] was “inactive”. The Potency [4] was 3.99 µM (active).
